Inconclusive results are not listed. Activity calls are given as the source filed them. Unless noted, calls follow the shape of the full dose curve.
Tests used:
[1] = Nuclear factor erythroid 2-related factor 2/antioxidant responsive element (Nrf2/ARE) small molecule agonists: qHTS cell viability counter screen in human keratinocytes (AID 1919968; active = well fitted curve in the direction sought with a large enough effect in the repeat runs; an effect the other way counts as inactive or inconclusive; also: nearly all actives have a fitted effect of over 55% in size)
Procedure, shortened: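 KeratinoSens cells (HaCaT keratinocytes stably carrying an ARE-luciferase reporter) were seeded at 1,500 cells/well and rested 5 h at 37 C/5% CO2. They were then exposed to compounds in DMSO for 23 h. Viability was read by CellTiter-Fluor fluorescence after 1 h.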

[2] = target: Gonadotropin-releasing hormone receptor (Homo sapiens) (UniProt P30968); test: Human gonadotropin-releasing hormone receptor (GnRHR) small molecule agonists, calcium flux assay in GnRHR-HEK293 cells (AID 1920063); also: nearly all actives have a fitted effect of over 35% in size
Procedure, shortened: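 HEK293 cells stably expressing human GnRHR were plated 18 h at 37 °C, loaded with calcium dye 1 h at 37 °C, then given compound in agonist mode; fluorescence (Ex/Em 480/540) read kinetically for 3 min at 1 s intervals.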

[3] = target: KiSS-1 receptor (Homo sapiens) (UniProt Q969F8); test: Human kisspeptin (KISS1R) small molecule agonists, calcium flux assay in KISS1R-HEK293 cells (AID 1920064; active = well fitted curve in the direction sought with a large enough effect in the repeat runs; an effect the other way counts as inactive or inconclusive)
Procedure, shortened: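 HEK293 cells stably expressing human KISS1R were plated 18 h at 37 °C, loaded with calcium dye for 1 h at 37 °C, then given compound by pin tool. Fluorescence (Ex/Em 480/540) was read kinetically for 3 min.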

[4] = G protein-coupled receptor (GPCR) small molecule agonists, calcium flux assay: HEK293 wild type cell line counter screen (AID 1920065)
Procedure, shortened: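 Cells were plated and cultured 18 h at 37 C/5% CO2, then loaded with calcium dye for 1 h at 37 C. Compounds in DMSO were pin-transferred in agonist mode, and fluorescence (Ex/Em 480/540) was read kinetically for 3 min at 1 s intervals.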

[5] = p53 small molecule agonists, cell-based qHTS assay with human liver microsomes (AID 1963577);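 also: p53 response element beta-lactamase reporter cells with liver microsomes plus NADPH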
Procedure, shortened: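 HLM-supplemented p53RE-bla reporter assay: 16 h compound exposure at 37 C, microsomes and NADPH each 0.5 mg/mL final, read by fluorescence intensity.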

[6] = p53 small molecule agonists, cell-based qHTS assay with rat liver microsomes (AID 1963578)
Procedure, shortened: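 Quantitative HTS of the Tox21 10K library: p53RE-bla cells, rat liver microsomes plus NADPH at 0.5 mg/mL final each, 16 h at 37 C, beta-lactamase fluorescence detection.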

[7] = p53 small molecule agonists, cell-based qHTS assay with rat liver microsomes: qHTS cell viability counter screen (AID 1963580); also: nearly all actives have a fitted effect of over 45% in size
Procedure, shortened: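 Intracellular ATP, by CellTiter-Glo luminescence, defines viability. HCT-116 p53RE-bla cells, 4,000 per well, were compound-treated in the presence of rat liver microsomes and NADPH for 16 h at 37 C.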

[8] = p53 small molecule agonists, cell-based qHTS assay: qHTS cell viability counter screen (AID 1963581); also: nearly all actives have a fitted effect of over 45% in size
Procedure, shortened: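 p53RE-bla HCT-116 cells were exposed to compounds for 16 h at 37 C; after the beta-lactamase FRET read in the same wells, CellTiter-Glo was added and luminescence (intracellular ATP) read after 30 min at room temperature.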

[9] = p53 small molecule agonists, cell-based qHTS assay (AID 1963582; active = well fitted activation curve with a large enough effect in the signal ratio in the repeat runs, not every such curve was filed as active; the % refers to the signal ratio)
Procedure, shortened: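 p53RE-bla beta-lactamase reporter cells rested 5 h at 37 C/5% CO2, then received compounds in DMSO by pin transfer and were incubated 16 h at 37 C. LiveBLAzer B/G FRET substrate was loaded for 2 h at room temperature before fluorescence reading.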

[10] = target: 5-hydroxytryptamine receptor 2A (Homo sapiens) (UniProt P28223); test: 5-hydroxytryptamine receptor 2A (HTR2A) small molecule antagonists, cell-based qHTS assay (AID 1963586); also: nearly all actives have a fitted effect of over 45% in size
Procedure, shortened: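 Antagonist-mode intracellular calcium assay: DOI (4 nM) added after 5 min compound pre-incubation at room temperature to dye-loaded HTR2A-CHO cells. Fluorescence followed for 3 min, sampled every second.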

[11] = target: 5-hydroxytryptamine receptor 2A (Homo sapiens) (UniProt P28223); test: 5-hydroxytryptamine receptor 2A (HTR2A) small molecule agonists, cell-based qHTS assay (AID 1963587); also: nearly all actives have a fitted effect of over 30% in size
Procedure, shortened: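 Kinetic calcium-flux fluorescence (2 min, 1 sec intervals) after compound addition in agonist mode. HTR2A-CHO cells were cultured 18 h, then dye-loaded 1 h at 37 C.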

[12] = target: Muscarinic acetylcholine receptor M1 (Homo sapiens) (UniProt P11229); test: Cholinergic receptor muscarinic 1 (CHRM1) small molecule antagonists, cell-based qHTS assay (AID 1963588); also: nearly all actives have a fitted effect of over 40% in size
Procedure, shortened: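 CHRM1-CHO calcium-flux assay, antagonist mode. Cells were seeded 18 h, dye-loaded 1 h at 37 C and given compound for 5 min at RT, then acetylcholine was added at 50nM. FDSS fluorescence was read 3 min; 15 concentrations, three runs.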

[13] = target: Muscarinic acetylcholine receptor M1 (Homo sapiens) (UniProt P11229); test: Cholinergic receptor muscarinic 1 (CHRM1) small molecule agonists, cell-based qHTS assay (AID 1963589); also: nearly all actives have a fitted effect of over 35% in size
Procedure, shortened: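 CHO cells stably expressing human CHRM1, seeded 18 h at 37 C/5% CO2, dye-loaded 1 h at 37 C, then given compound in agonist mode; intracellular calcium fluorescence read kinetically at 1 s intervals. Fifteen concentrations, three independent runs.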

[14] = cAMP Responsive Elements (CRE) small molecule agonists, cell-based qHTS assay (AID 1963590)
Procedure, shortened: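 CRE-bla HEK 293T cells in DMEM with 10% dialyzed FBS, NEAA, pyruvate and 25 mM HEPES were plated 18 h at 37 C/5% CO2, then exposed to compounds in DMSO for 3 h before LiveBLAzer B/G FRET substrate addition.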

[15] = cAMP Responsive Elements (CRE) small molecule antagonists, cell-based qHTS assay (AID 1963591; active = well fitted inhibition curve with a large enough effect in the signal ratio in the repeat runs, not every such curve was filed as active; the % refers to the signal ratio)
Procedure, shortened: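 CRE-bla HEK293T cells were plated 18 h at 37 °C/5% CO2, pinned with compound in DMSO, then stimulated with NKH477 at 0.25 uM final for 3 h. LiveBLAzer B/G FRET substrate was added and plates incubated 2 h at room temperature.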

[16] = target: Beta-2 adrenergic receptor (Homo sapiens) (UniProt P07550); test: Adrenergic beta2 receptor (ADRB2) small molecule antagonists, cell-based qHTS assay (AID 1963592); also: series mostly up to about 92 µM; nearly all actives have a fitted effect of over 50% in size
Procedure, shortened: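 Cells (CHO, stable ADRB2 overexpression) incubated 18-20hr at 37C; compounds added from DMSO; agonist mix (1nM isoproterenol, 100uM IBMX, 25uM Ro-20-1724) added; 0.5hr RT; d2-cAMP and anti-cAMP-cryptate added; 1hr RT; 665/615 nm read.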

[17] = target: Beta-2 adrenergic receptor (Homo sapiens) (UniProt P07550); test: Adrenergic beta2 receptor (ADRB2) small molecule agonists, cell-based qHTS assay (AID 1963593);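 also: CHO cells stably overexpressing human ADRB2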
Procedure, shortened: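 CHO cells stably over-expressing ADRB2 were plated overnight at 37C, then dosed with compounds plus a stimulation mix containing 100uM IBMX and 25uM Ro-20-1724 for 0.5hr at room temperature. cAMP was measured by HTRF competition, 1hr.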

[18] = target: D(2) dopamine receptor (Homo sapiens) (UniProt P14416); test: Dopamine D2 receptor (DRD2) small molecule antagonists, cell-based qHTS assay (AID 1963595; active = well fitted inhibition curve with a large enough effect in the signal ratio in the repeat runs, with a control signal flat; the % refers to the signal ratio)
Procedure, shortened: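 HTRF cAMP read-out at 665 and 620 nm emission (340 nm excitation). Antagonist mode: compounds were tested against 12 nM quinpirole in DRD2-HEK293 cells, with 200 nM NKH477 raising cAMP and 0.1 mM Ro20-1724 blocking its breakdown.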

[19] = p53 small molecule agonists, cell-based qHTS assay with human liver microsomes: qHTS cell viability counter screen (AID 1963579); also: nearly all actives have a fitted effect of over 45% in size
Procedure, shortened: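 Viability of p53RE-bla cells is measured as CellTiter-Glo luminescence following a 16 h, 37 C incubation with compound, liver microsomes from human donors and NADPH.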

[20] = target: D(2) dopamine receptor (Homo sapiens) (UniProt P14416); test: Dopamine D2 receptor (DRD2) small molecule agonists, cell-based qHTS assay (AID 1963594); also: nearly all actives have a fitted effect of over 35% in size
Procedure, shortened: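 cAMP accumulation in DRD2-HEK293 cells measured by HTRF after 1 h detection; compounds added 10 min before NKH477 (200nM […]) forskolin-analogue stimulation, 30 min at room temperature, with Ro20-1724 present at 0.1 mM final.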

Measured: Potency

Muscarinic acetylcholine receptor M1 (Homo sapiens), sequence (P11229 whole entry, looked up): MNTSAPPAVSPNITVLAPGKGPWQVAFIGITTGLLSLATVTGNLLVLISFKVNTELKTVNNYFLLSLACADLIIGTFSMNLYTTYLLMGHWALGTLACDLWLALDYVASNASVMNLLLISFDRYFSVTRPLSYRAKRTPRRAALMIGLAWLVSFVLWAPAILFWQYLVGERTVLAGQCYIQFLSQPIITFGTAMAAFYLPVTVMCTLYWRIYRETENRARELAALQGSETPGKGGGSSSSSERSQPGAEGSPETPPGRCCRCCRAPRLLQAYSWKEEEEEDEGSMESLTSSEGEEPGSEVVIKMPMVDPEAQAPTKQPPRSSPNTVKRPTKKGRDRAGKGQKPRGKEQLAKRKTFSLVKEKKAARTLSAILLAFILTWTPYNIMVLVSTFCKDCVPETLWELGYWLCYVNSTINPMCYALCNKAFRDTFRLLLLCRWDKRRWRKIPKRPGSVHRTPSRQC
KiSS-1 receptor (Homo sapiens), sequence (Q969F8 whole entry, looked up): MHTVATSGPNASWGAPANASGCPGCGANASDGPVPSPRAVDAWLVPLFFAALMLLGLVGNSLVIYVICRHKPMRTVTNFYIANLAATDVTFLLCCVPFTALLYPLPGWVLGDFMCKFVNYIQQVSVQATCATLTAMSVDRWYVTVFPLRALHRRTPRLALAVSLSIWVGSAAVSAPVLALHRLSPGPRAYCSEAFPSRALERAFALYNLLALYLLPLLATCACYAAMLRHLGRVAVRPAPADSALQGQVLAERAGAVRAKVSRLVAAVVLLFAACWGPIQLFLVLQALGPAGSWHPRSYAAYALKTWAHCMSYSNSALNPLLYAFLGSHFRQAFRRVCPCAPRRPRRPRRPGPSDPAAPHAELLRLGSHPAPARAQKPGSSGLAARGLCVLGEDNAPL
Beta-2 adrenergic receptor (Homo sapiens), sequence (P07550 whole entry, looked up): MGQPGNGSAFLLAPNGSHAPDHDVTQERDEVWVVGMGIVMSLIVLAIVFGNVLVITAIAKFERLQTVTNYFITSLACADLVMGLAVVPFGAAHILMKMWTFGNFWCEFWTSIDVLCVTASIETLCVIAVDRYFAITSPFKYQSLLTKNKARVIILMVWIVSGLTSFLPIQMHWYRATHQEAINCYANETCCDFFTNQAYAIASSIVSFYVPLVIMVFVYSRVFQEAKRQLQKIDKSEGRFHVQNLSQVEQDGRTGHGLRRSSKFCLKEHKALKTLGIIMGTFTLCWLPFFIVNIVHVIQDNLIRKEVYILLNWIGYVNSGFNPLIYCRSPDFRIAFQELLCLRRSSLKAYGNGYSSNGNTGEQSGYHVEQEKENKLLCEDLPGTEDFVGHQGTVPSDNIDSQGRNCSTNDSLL
5-hydroxytryptamine receptor 2A (Homo sapiens), sequence (P28223 whole entry, looked up): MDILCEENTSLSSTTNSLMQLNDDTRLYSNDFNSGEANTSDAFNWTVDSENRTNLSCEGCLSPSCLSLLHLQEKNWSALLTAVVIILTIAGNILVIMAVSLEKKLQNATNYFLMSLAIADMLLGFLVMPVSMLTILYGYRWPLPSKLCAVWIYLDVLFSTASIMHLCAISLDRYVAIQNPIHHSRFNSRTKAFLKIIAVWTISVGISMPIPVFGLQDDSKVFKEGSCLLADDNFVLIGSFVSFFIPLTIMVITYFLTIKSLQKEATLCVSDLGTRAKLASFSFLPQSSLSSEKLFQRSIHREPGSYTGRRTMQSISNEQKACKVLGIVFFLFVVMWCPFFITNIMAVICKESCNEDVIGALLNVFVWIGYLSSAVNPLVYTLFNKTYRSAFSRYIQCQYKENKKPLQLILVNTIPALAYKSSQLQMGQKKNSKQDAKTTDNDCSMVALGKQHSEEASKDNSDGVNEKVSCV
Gonadotropin-releasing hormone receptor (Homo sapiens), sequence (P30968 whole entry, looked up): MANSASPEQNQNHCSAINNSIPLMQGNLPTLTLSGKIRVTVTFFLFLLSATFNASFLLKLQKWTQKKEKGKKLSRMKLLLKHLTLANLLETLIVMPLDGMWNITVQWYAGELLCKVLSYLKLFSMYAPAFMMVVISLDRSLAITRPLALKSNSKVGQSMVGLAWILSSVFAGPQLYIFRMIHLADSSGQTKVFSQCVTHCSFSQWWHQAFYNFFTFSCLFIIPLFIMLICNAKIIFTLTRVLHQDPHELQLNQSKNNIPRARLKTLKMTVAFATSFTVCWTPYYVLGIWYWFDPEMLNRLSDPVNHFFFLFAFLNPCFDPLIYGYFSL
D(2) dopamine receptor (Homo sapiens), sequence (P14416 whole entry, looked up): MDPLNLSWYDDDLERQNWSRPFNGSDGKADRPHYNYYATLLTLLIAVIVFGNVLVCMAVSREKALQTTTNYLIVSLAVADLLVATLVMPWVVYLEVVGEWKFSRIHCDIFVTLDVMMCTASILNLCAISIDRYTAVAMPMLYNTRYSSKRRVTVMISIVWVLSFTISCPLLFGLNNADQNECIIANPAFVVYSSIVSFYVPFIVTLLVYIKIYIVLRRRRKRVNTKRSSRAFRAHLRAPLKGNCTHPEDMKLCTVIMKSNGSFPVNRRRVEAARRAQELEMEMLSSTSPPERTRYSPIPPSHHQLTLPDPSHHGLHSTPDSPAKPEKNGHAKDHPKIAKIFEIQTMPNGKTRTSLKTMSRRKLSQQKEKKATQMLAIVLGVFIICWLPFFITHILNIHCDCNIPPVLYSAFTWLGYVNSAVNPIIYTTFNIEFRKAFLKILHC

Cc1ccc(-c2ccccc2C#N)cc1
inactive: [1] | [2] | [3] | [4] | [5] | [6] | [7] | [8] | [9] | [10] | [11] | [12] | [13] | [14] | [15] | [16] | [17] | [18]

Clc1cccc(Cl)c1NC1=NCCN1
inactive: [1] | [2] | [3] | [4] | [5] | [6] | [19] | [8] | [9] | [14] | [15] | [16] | [17] | [20] | [18]

CCOC(=O)CC(C)=O
inactive: [1] | [2] | [3] | [4] | [19] | [7] | [8] | [10] | [11] | [12] | [13] | [14] | [15] | [20] | [18]

O=C(NCN1CCOCC1)c1cnccn1
inactive: [1] | [2] | [3] | [4] | [5] | [6] | [19] | [8] | [9] | [10] | [11] | [12] | [13] | [14] | [15] | [16] | [17] | [20] | [18]

O
inactive: [1] | [2] | [3] | [4] | [6] | [19] | [7] | [8] | [9] | [14] | [15] | [16] | [17] | [20] | [18]

CC(C)OC(=O)C(O)(CC(=O)O)CC(=O)O
inactive: [1] | [2] | [3] | [4] | [5] | [6] | [19] | [8] | [9] | [10] | [12] | [13] | [14] | [15] | [16] | [20] | [18]

CC(C)(CCC(=O)O)C(=O)O
inactive: [1] | [2] | [3] | [4] | [6] | [19] | [7] | [8] | [9] | [10] | [11] | [12] | [13] | [14] | [15] | [16] | [20] | [18]

CC(C)(C)NC[C@H](O)COc1nsnc1N1CCOCC1
inactive: [1] | [2] | [3] | [4] | [5] | [6] | [19] | [7] | [8] | [9] | [14] | [15] | [20]

— PubChem BioAssay (Tox21)
